Results filed as inconclusive are left out. A call without a number means that no potency is given here. A number with no mark means an inactive call. Calls of active or inactive are those of the source. The call rests on the fitted dose curve; in most records, active means well fitted cell-killing curve with a large enough effect in the repeat runs; inconclusive means weak or mixed curves, or effect the other way; inactive means flat fitted curve, though single readings scatter.

A short description of the assay: qHTS RealTime-Glo MT Cell Viability Assay in HepG2 cells - 0 hour (AID 1224889). Further: nearly all actives have a fitted effect of over 50% in size. To be noted: RealTime-Glo luminescence; series mostly up to 76.8 µM. Summed up:
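Tox21 10K library screened in qHTS format on HepG2 cells carrying RealTime-Glo reagents. Compounds were added after a 5 h preincubation, and the luminescent signal from continuous culture was measured repeatedly during 40 h treatment.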
A general note: qHTS replaces the single test concentration by a dilution series.
For `CC(=O)OCCC(C)CC(C)(C)C` (stereo unspecified), the Potency result is “inactive”.

Regarding `CS(=O)(=O)c1ccc([C@@H](C[C@H]2CCC(=O)C2)C(=O)Nc2cnccn2)cc1Cl`, the Potency entry is “inactive”.

In the case of `Cc1ccc2nc(N)[nH]c(=O)c2c1Sc1ccncc1`, the Potency result was “inactive”.

For `CC(C)Cc1ccc(CC(=O)O)cc1`, the Potency entry is “inactive”.

In the case of `COc1cc(NCc2ccc3nc(N)nc(N)c3c2C)cc(OC)c1OC`, the Potency entry was “inactive”.

On to `O=[N+]([O-])C1(Br)COCOC1`, for which the Potency entry was “inactive”.

Consider `CC/C=C\C/C=C\C/C=C\CCCCCCCC(=O)OCC`, for which the Potency result is “inactive”.

For `Cc1ccc(N(CCO)CCO)cc1`, the Potency entry was “inactive”.

Regarding `CC1CCC(C(C)CS)CC1S` (stereo unspecified), the Potency entry was “inactive”.

Take `COC(=O)CC(C(C)=O)C(=O)OC` (stereo unspecified): the Potency entry is “inactive”.

For `c1ccc(CCCc2ccncc2)cc1`, the Potency result is “inactive”.

Turning to `Cc1c[nH]c2ccccc12`, the Potency result is “inactive”.

For `COc1ccc(/C=C/C(=O)c2ccc(OC)cc2OC)cc1`, the Potency result was “inactive”.

In the case of `Cc1ccc2c(c1[N+](=O)[O-])C(=O)c1ccccc1C2=O`, the Potency result was “inactive”.

As to `CC(C)(C)NCC(O)COc1cccc2c1C[C@H](O)[C@H](O)C2` (stereo partly specified), the Potency entry is “inactive”.

Regarding `O=C(O)c1cc(Cl)cc(Cl)c1O`, the Potency result was “inactive”.

Regarding `CCOC(=O)Oc1ccc(CCNC(=O)[C@H](CCSC)NC(C)=O)cc1OC(=O)OCC`, the Potency result was “inactive”.

As to `CC(C)COC(=O)c1ccc(O)cc1`, the Potency result was “inactive”.

As to `CCN(Cc1cccc(S(=O)(=O)O)c1)c1ccc(C(=C2C=CC(=[N+](CC)Cc3cccc(S(=O)(=O)O)c3)C=C2)c2ccc(O)cc2S(=O)(=O)[O-])cc1`, the Potency entry is “inactive”.

Take `CCC(Cl)CC(Cl)C(Cl)C(Cl)C(Cl)C(C)Cl` (stereo unspecified): the activity change, negative = cytotoxicity was 1.09% [at 15.8 µM].

Turning to `COC(CC(C)CCCC(C)(C)O)OC` (stereo unspecified), the Potency result is “inactive”.

The values above are taken from PubChem BioAssay (Tox21).
